Data as given in PubChem BioAssay (NCI).
This is part of a sample that, as a whole, favours compounds with a hit. Of some 83,000 tested, about 20% had one in any assay.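 Values shown are percent growth following 48 h exposure of cells in 96-well plates to a single concentration of compound; below 10 was considered active.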 Calls of active or inactive are those of the source.

Experiments:
Assay in all cases: NCI-60 one-dose screen, 48 h (100 = growth as untreated, 0 = no growth, -100 = all killed)
Details in all cases: 10 µM unless noted
NCI-H23 lung = tested on: NCI-H23 lung
NCI-H226 lung = tested on: NCI-H226 lung
NCI-H322M lung = tested on: NCI-H322M lung
HOP-62 NSCLC = tested on: HOP-62 NSCLC
NCI-H460 lung = tested on: NCI-H460 lung
NCI-H522 lung = tested on: NCI-H522 lung
A549/ATCC NSCLC = tested on: A549/ATCC NSCLC
786-0 renal = tested on: 786-0 renal
COLO 205 colon = tested on: COLO 205 colon
DU-145 prostate = tested on: DU-145 prostate
K-562 leukemia = tested on: K-562 leukemia
MALME-3M melanoma = tested on: MALME-3M melanoma
MDA-MB-231 breast = tested on: MDA-MB-231 breast
RXF 393 renal = tested on: RXF 393 renal
SF-268 CNS = tested on: SF-268 CNS
SF-295 CNS = tested on: SF-295 CNS
SF-539 CNS = tested on: SF-539 CNS
UACC-257 melanoma = tested on: UACC-257 melanoma
M14 melanoma = tested on: M14 melanoma

Measured: growth

Cc1cc(N)cc(C)c1-c1c(Br)cc(N)cc1Br
inactive: NCI-H23 lung 50.9% | NCI-H226 lung 69.2% | NCI-H322M lung 18.8% | HOP-62 NSCLC 25.1% | NCI-H460 lung 17.4% | A549/ATCC NSCLC 25.2% | 786-0 renal 26.7% | COLO 205 colon 11.9% | DU-145 prostate 28.6% | MALME-3M melanoma 14% | MDA-MB-231 breast 42.6% | SF-268 CNS 41.4% | SF-539 CNS 15.3% | UACC-257 melanoma 62% | M14 melanoma 10.8%
active: NCI-H522 lung -9.5% | K-562 leukemia 8.58% | RXF 393 renal -22.9% | SF-295 CNS -14%

COc1cc(-c2nn(C(=O)NCCN3CCN(C)CC3)cc2-c2ccncc2)ccc1Cl
inactive: NCI-H23 lung 90.5% | NCI-H226 lung 27.1% | NCI-H322M lung 106% | HOP-62 NSCLC 41.6% | NCI-H460 lung 93.5% | NCI-H522 lung 75.3% | A549/ATCC NSCLC 57% | 786-0 renal 59.3% | COLO 205 colon 50.9% | DU-145 prostate 87.2% | K-562 leukemia 83.9% | MALME-3M melanoma 77.8% | MDA-MB-231 breast 70.5% | RXF 393 renal 42.3% | SF-268 CNS 46.2% | SF-295 CNS 88.2% | SF-539 CNS 63.6% | UACC-257 melanoma 86.2% | M14 melanoma 68.9%

COc1cc(C2C(C#N)=C(N)Oc3cc4c(cc32)OCO4)cc2c1OCO2 (centres undefined)
inactive: NCI-H322M lung 44.8% | HOP-62 NSCLC 28.2% | NCI-H460 lung 12.4% | A549/ATCC NSCLC 25.3% | 786-0 renal 31.1% | MALME-3M melanoma 52.6% | MDA-MB-231 breast 36.5% | SF-268 CNS 40.3% | UACC-257 melanoma 66.4%
active: NCI-H23 lung 8.48% | NCI-H226 lung 0.662% | NCI-H522 lung 5.81% | COLO 205 colon -42.1% | DU-145 prostate 6.37% | RXF 393 renal -12.1% | SF-295 CNS 9.43% | SF-539 CNS 2.43% | M14 melanoma -2.77%

C=C1C(=O)O[C@H]2[C@H]1CC/C(COC(=O)NCc1cn(C)c3ccccc13)=C\CC[C@@]1(C)O[C@@H]21
active: NCI-H460 lung 5.72% | NCI-H522 lung -80.2% | 786-0 renal -87.8% | COLO 205 colon -75.3% | DU-145 prostate -42.6% | K-562 leukemia -16.5% | MALME-3M melanoma -34.3% | MDA-MB-231 breast -8.6% | RXF 393 renal -93.7% | SF-539 CNS -34.6% | UACC-257 melanoma -15% | M14 melanoma -42.1%
inactive: NCI-H23 lung 38.4% | NCI-H226 lung 35.8% | NCI-H322M lung 80.6% | HOP-62 NSCLC 32.8% | A549/ATCC NSCLC 21% | SF-268 CNS 24.2% | SF-295 CNS 63.2%

CC(=O)Nc1ccc(/C=N/N2CCCCCC2)cc1
inactive: NCI-H23 lung 103% | NCI-H226 lung 92% | NCI-H322M lung 101% | HOP-62 NSCLC 95.2% | NCI-H460 lung 106% | NCI-H522 lung 103% | A549/ATCC NSCLC 94.3% | 786-0 renal 90.9% | COLO 205 colon 110% | DU-145 prostate 102% | MALME-3M melanoma 99.7% | MDA-MB-231 breast 74.7% | RXF 393 renal 105% | SF-268 CNS 99.4% | SF-295 CNS 94.3% | SF-539 CNS 83.6% | UACC-257 melanoma 114% | M14 melanoma 106%

C#CCNc1nc(NCCNC(=O)CCl)nc(N(C)CCCCc2ccccc2)n1
inactive: NCI-H23 lung 84.7% | NCI-H226 lung 71% | NCI-H322M lung 96.4% | HOP-62 NSCLC 94.3% | NCI-H460 lung 107% | NCI-H522 lung 25.4% | A549/ATCC NSCLC 119% | 786-0 renal 97.5% | COLO 205 colon 91.2% | DU-145 prostate 101% | K-562 leukemia 95.1% | MALME-3M melanoma 60.3% | MDA-MB-231 breast 90.7% | RXF 393 renal 93.5% | SF-268 CNS 94% | SF-295 CNS 99.4% | SF-539 CNS 106% | UACC-257 melanoma 113% | M14 melanoma 78.5%

O=c1nc(-c2ccccc2)c2cc(-c3ccc(N4CCOCC4)cc3)ccc2[nH]1
inactive: NCI-H23 lung 86.3% | NCI-H226 lung 72.1% | NCI-H322M lung 68.9% | HOP-62 NSCLC 73.7% | NCI-H460 lung 79.7% | NCI-H522 lung 68.3% | A549/ATCC NSCLC 64.3% | 786-0 renal 78.6% | COLO 205 colon 82.5% | DU-145 prostate 79.7% | K-562 leukemia 71.8% | MALME-3M melanoma 98.4% | MDA-MB-231 breast 78.4% | RXF 393 renal 73.4% | SF-268 CNS 94.3% | SF-295 CNS 88.6% | SF-539 CNS 94.9% | UACC-257 melanoma 71.6% | M14 melanoma 92.3%

Cc1ccccc1Nc1n[nH]c(Cc2ccccc2)n1
inactive: NCI-H23 lung 102% | NCI-H226 lung 100% | NCI-H322M lung 99.1% | HOP-62 NSCLC 94.6% | NCI-H460 lung 108% | NCI-H522 lung 58% | A549/ATCC NSCLC 100% | 786-0 renal 105% | COLO 205 colon 122% | DU-145 prostate 103% | K-562 leukemia 72% | MALME-3M melanoma 101% | MDA-MB-231 breast 110% | RXF 393 renal 108% | SF-268 CNS 101% | SF-295 CNS 103% | SF-539 CNS 107% | UACC-257 melanoma 92.7% | M14 melanoma 106%

O=C(/C=C/c1ccccc1Br)c1cccc(OCCCCOc2cccc(C(=O)/C=C/c3ccccc3Br)c2)c1
inactive: NCI-H23 lung 89.3% | NCI-H226 lung 89.9% | NCI-H322M lung 98.8% | HOP-62 NSCLC 103% | NCI-H460 lung 95.5% | NCI-H522 lung 90.7% | A549/ATCC NSCLC 87.7% | 786-0 renal 104% | COLO 205 colon 103% | DU-145 prostate 104% | K-562 leukemia 94.6% | MALME-3M melanoma 99.6% | MDA-MB-231 breast 104% | RXF 393 renal 96.9% | SF-268 CNS 101% | SF-295 CNS 95.5% | SF-539 CNS 102% | UACC-257 melanoma 94.1% | M14 melanoma 88%

CCn1c(Cc2ccccc2Nc2c(Cl)cccc2Cl)nnc1SCC(=O)Nc1ccccc1C(F)(F)F
inactive: NCI-H23 lung 89.7% | NCI-H226 lung 82.3% | NCI-H322M lung 79.4% | HOP-62 NSCLC 98.1% | NCI-H460 lung 95.8% | NCI-H522 lung 55.5% | A549/ATCC NSCLC 76.8% | 786-0 renal 92% | COLO 205 colon 99.1% | DU-145 prostate 103% | K-562 leukemia 72.5% | MALME-3M melanoma 100% | MDA-MB-231 breast 84.8% | RXF 393 renal 94.6% | SF-268 CNS 100% | SF-295 CNS 90.6% | SF-539 CNS 106% | UACC-257 melanoma 101% | M14 melanoma 92.2%

Clc1nnc2c3ccccc3ccn12
inactive: NCI-H23 lung 113% | NCI-H226 lung 77.8% | NCI-H322M lung 119% | HOP-62 NSCLC 98.5% | NCI-H460 lung 105% | NCI-H522 lung 103% | A549/ATCC NSCLC 102% | 786-0 renal 99.3% | COLO 205 colon 103% | DU-145 prostate 105% | K-562 leukemia 102% | MALME-3M melanoma 135% | MDA-MB-231 breast 118% | RXF 393 renal 97.6% | SF-268 CNS 97.6% | SF-295 CNS 104% | SF-539 CNS 109% | UACC-257 melanoma 105% | M14 melanoma 106%

CCN1C(=O)C(C)C=C(C)C=C1C (centres undefined)
inactive: NCI-H23 lung 102% | NCI-H226 lung 102% | NCI-H322M lung 108% | HOP-62 NSCLC 105% | NCI-H460 lung 113% | NCI-H522 lung 84.5% | A549/ATCC NSCLC 105% | 786-0 renal 115% | COLO 205 colon 104% | DU-145 prostate 90.7% | K-562 leukemia 95.3% | MALME-3M melanoma 104% | MDA-MB-231 breast 112% | RXF 393 renal 106% | SF-268 CNS 103% | SF-295 CNS 59.8% | SF-539 CNS 112% | UACC-257 melanoma 107% | M14 melanoma 120%

COc1cc(/C=C2\CN(C(=O)OC(C)(C)C)C/C(=C\c3ccc(O)c(OC)c3)C2=O)ccc1O
inactive: NCI-H23 lung 97.8% | NCI-H226 lung 94.6% | NCI-H322M lung 100% | HOP-62 NSCLC 98% | NCI-H460 lung 91.7% | NCI-H522 lung 64.5% | A549/ATCC NSCLC 73.2% | 786-0 renal 93.3% | COLO 205 colon 110% | DU-145 prostate 101% | K-562 leukemia 80.1% | MALME-3M melanoma 97.5% | MDA-MB-231 breast 86.1% | RXF 393 renal 102% | SF-268 CNS 89.5% | SF-295 CNS 101% | SF-539 CNS 106% | UACC-257 melanoma 73.6% | M14 melanoma 93.9%

Clc1ccc(-c2cnc3c(-c4ccnc(N5CCNCC5)c4)cnn3c2)cc1
inactive: NCI-H226 lung 115% | NCI-H322M lung 23.2% | A549/ATCC NSCLC 16.7% | DU-145 prostate 27.6% | SF-295 CNS 34.9%
active: NCI-H23 lung -12.3% | HOP-62 NSCLC -37.8% | NCI-H460 lung -39.8% | NCI-H522 lung -53.8% | 786-0 renal -70% | COLO 205 colon -57.7% | K-562 leukemia -13.5% | MALME-3M melanoma -37.5% | MDA-MB-231 breast -23.3% | RXF 393 renal -32.6% | SF-268 CNS -16.2% | SF-539 CNS -82.4% | UACC-257 melanoma -60% | M14 melanoma -78.8%
